# ELG1 repair inh – blocks ELG1-dependent DNA repair in HEK293T cells; HEK293T ELG1-luciferase reporter, luminescence, 16 h; DNA damage induced by 5-fluorouridine; Potency, µM (top dose mostly 46.1 µM), inactives show top-dose activity change, negative = inhibition, most hits filed as inhibitors; 2.3% of 330,000 active; note: potency is the fitted concentration of half-maximal effect; nearly all actives have a fitted effect of over 55% in size
#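 HEK293T cells expressing luciferase-tagged ELG1 (2,000/well) received 5-Fluorouridine plus compound or DMSO for 16 hr at 37 °C. Luciferase was read by ONE-Glo luminescence after 30 min at room temperature.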
# DT40 TDP1 CPT – growth inhibition of DT40 Tdp1-/-;hTDP1 cells with camptothecin (screen for TDP1 inhibitors) | 12% of 420,000 active | Potency, µM (highest dose often 46.2 µM), inactives show top-dose activity change, negative = growth inhibition, actives largely listed as inhibitors | AID 686979 | chicken DT40 Tdp1-/-;hTDP1 cells + 20 nM CPT, ATP luminescence, 48 h; note: potency is the fitted concentration of half-maximal effect; nearly all actives have a fitted effect of over 55% in size
#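 Chicken DT40 Tdp1-/- cells stably complemented with human TDP1 were seeded at 400 cells/well in medium containing 20 nM camptothecin, exposed to pin-transferred compounds, and grown at 37 °C for at least 48 hr. Viability was read as ATP luminescence.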
# IL-1B inflam inh – inflammasome signaling inhibition, IL-1 beta readout | THP-1 LPS/ATP IL-1B secretion, AlphaLISA, 16 h; hits give low values | AID 743279 | activity change, % at 57.5 µM | 4.7% of 360,000 active; in the data active = activity change below about -50%; inconclusive = mostly about -30% to -49%
#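 Secreted IL-1B measured by AlphaLISA bead assay after 16 h compound exposure of THP-1 cells; compounds (final up to 57.5 uM) added 1 h before LPS (250 ng/mL) and ATP (1.25 mM) stimulation; lower signal means less secretion.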
# RORg inh – inhibitors of mouse ROR gamma transcriptional activity; P51450; Drosophila S2 Gal4-RORgamma UAS-luciferase reporter, 20 h; Potency, µM (doses to about 53.6 µM), without a hit: at the highest dose activity change, negative = inhibition, hits mostly inhibitors; 5.4% of 310,000 active; AID 2551; note: potency is the fitted concentration of half-maximal effect; nearly all actives have a fitted effect of over 60% in size
# Target sequence (P51450 whole entry, looked up, the tested form may be a part): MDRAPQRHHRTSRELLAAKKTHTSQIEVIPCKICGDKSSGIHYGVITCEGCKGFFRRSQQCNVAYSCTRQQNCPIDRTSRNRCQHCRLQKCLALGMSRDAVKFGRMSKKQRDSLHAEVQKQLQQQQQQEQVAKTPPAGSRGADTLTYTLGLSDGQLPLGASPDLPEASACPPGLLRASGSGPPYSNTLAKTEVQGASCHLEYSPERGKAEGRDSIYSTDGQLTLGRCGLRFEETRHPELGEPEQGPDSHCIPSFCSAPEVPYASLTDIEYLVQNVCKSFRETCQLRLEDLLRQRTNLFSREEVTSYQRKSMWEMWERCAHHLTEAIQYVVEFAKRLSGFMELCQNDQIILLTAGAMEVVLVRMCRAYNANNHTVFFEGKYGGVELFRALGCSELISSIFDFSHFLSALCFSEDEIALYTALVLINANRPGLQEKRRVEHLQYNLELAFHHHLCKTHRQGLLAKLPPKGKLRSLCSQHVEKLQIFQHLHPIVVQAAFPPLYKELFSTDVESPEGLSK
#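 Using a luciferase readout, inhibitors were identified by reduced reporter activity in Drosophila cells coexpressing a copper-inducible Gal4–ROR gamma fusion and UAS-driven Photinus luciferase, incubated 20 hr after 700 uM copper sulfate.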
# VP16 counter – counter-screen for ROR gamma inhibitors: Gal4-VP16 reporter. Drosophila S2 Gal4-VP16 UAS-luciferase, luminescence, 20 h. Potency, µM (highest dose often 53.6 µM), for the others: top-dose activity, negative = inhibition, usual class: inhibitors. 3.5% of 310,000 active. AID 2546;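 note: Gal4-VP16 expression switched on by copper sulfate through the metallothionein promoter; potency is the fitted concentration of half-maximal effect; nearly all actives have a fitted effect of over 50% in size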
# DT40 TDP1 no CPT – qHTS for Inhibitors of human tyrosyl-DNA phosphodiesterase 1 (TDP1): qHTS in cells in absence of CPT | Potency, µM (series often up to 46.2 µM), for the others: top-dose activity change, negative = growth inhibition, actives largely listed as inhibitors | DT40 Tdp1-/- hTDP1 cells, no CPT, ATP luminescence, 48 h | 15% of 420,000 active; note: potency is the fitted concentration of half-maximal effect; nearly all actives have a fitted effect of over 55% in size
#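 Stably hTDP1-transfected Tdp1-null chicken DT40 cells were treated with library compounds minus camptothecin and grown for at least 48 hr at 37 °C, after which cellular ATP was quantified by luminescence.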
# * hit, by the source's call; ? = inconclusive; . = not tested or not shown; ! = not confirmed by another sample; [ ] = dose if it differs, or a comment. In the library only some 21% were active in any assay of this set; here they are far more common. Unless noted, calls come from the whole dose curve; as a rule, active = well fitted curve in the direction sought with a large enough effect; inconclusive = small, poorly fitted or top-dose-only effect, or another doubt; inactive = no such curve, though single readings can be large; an effect the other way counts as inactive or inconclusive. % is set by controls: 0 for no effect and ±100 for the full control effect.
SMILES,ELG1 repair inh,DT40 TDP1 CPT,IL-1B inflam inh,RORg inh,VP16 counter,DT40 TDP1 no CPT
COC(=O)C1=C(c2ccc(F)cc2OCc2ccccc2)C[C@@H]2CC[C@H]1N2C(=O)NC1CCCCC1,?,?,-21,.,.,?
CCCNC(=O)N1[C@H]2CC[C@@H]1C(C(=O)OC)=C(c1cc3ccccc3o1)C2,.,16µM*,-1,.,.,16µM*
CC(C)c1ccc2[nH]c(O)c(N=NC(=O)c3cccc(S(=O)(=O)Nc4ccc(Cl)cc4)c3)c2c1,-4%,12µM*,-25,8%,-1%,10µM*
COCCCNC(=S)NNC(=O)c1ccc(C(C)(C)C)cc1,?,-7%,14,-42%,-20%,?
COC(=O)C1=C(c2cc3ccccc3o2)C[C@@H]2CC[C@H]1N2C(=O)N1CCCC1,.,?,-7,.,.,16µM*
C[C@]12CCC3C(CC[C@H]4C[C@@H](O)CC[C@]34C)C1=CC[C@@H]2O (stereo partly specified),.,-27%,21,.,.,?
OC[C@@H](O)[C@H]1O[C@@H]2OC(C(Cl)(Cl)Cl)O[C@H]2[C@H]1O (stereo partly specified),.,.,.,2%,1%,.
COc1ccccc1-n1c(-c2ccccc2Cl)nc2ccccc2c1=O,13%,?,0,0%,24%,15µM*
CCOC(=O)c1c(-n2c(C)cc(/C=C3/C(=O)NC(=O)N(CC)C3=O)c2C)sc2c1CCCC2,.,16µM*,6,.,.,?
COc1ccc([N+](=O)[O-])cc1N=Cc1c(O)n(CCc2ccccc2)c(=O)n(C(C)C)c1=O,16µM*,?,0,?,-15%,16µM*
Cn1cccc1/C=C1\C(=O)NC(=O)N(CCC2=CCCCC2)C1=O,21%,16µM*,33,0%,6%,13µM*
CC1CCN(CC#CCOc2ccc(Cl)cc2)CC1,-15%,-24%,-4,19%,-2%,-6%
O=C1NCN(c2ccccc2)C12CCN(C(CCc1ccccc1)c1nnnn1C1CCCCC1)CC2 (stereo unspecified),.,?,-56*,.,.,?
C[C@@H]1CN([C@@H](C)CO)C(=O)CCCn2cc(nn2)CO[C@H]1CN(C)C(=O)Oc1cccc2ccccc12,.,-25%,-12,.,.,-8%
S=C=Nc1cccc(C2(N3CCCCC3)CCCCC2)c1,0%,21µM*,-54*,-11%,-4%,16µM*
Cc1cccc(-n2c(/C=C/c3ccccn3)nc3ccccc3c2=O)c1,?,23µM*,-52*,.,.,?
Cc1ccc(-c2nc3ncccc3o2)cc1NC(=O)c1cccc(OCC(C)C)c1,.,-28%,.,.,.,?
CCCCNc1ccncc1S(=O)(=O)NC(=O)NC(C)C,0%,18%,24,-11%,-1%,0%
COC(=O)C1=C(c2ccc(OCc3ccccc3)cc2)C[C@@H]2CC[C@H]1N2C(=O)NCCCCc1ccccc1,.,?,-25,.,.,18µM*
c1ccc2c(c1)Nc1ccccc1S2,6%,5.3µM*!,4,?,-2%,34µM*!
CN(C)C1(CNC(=O)c2ccc(NS(=O)(=O)c3ccc(Cl)c(Cl)c3)cc2)CCCCC1,7%,?,-17,.,.,?
COc1cc2c(cc1OC)C(C(=O)N1CCC3(CC1)OCCO3)C(c1ccccc1F)N(C)C2=O (stereo unspecified),18µM*,-12%,26,?,2%,-30%
COc1ccc(S(=O)(=O)N2Cc3cnnn3-c3ccccc3C2C#N)cc1 (stereo unspecified),.,2%,0,.,.,8%
Nc1ncnc2c1ncn2[C@@H]1O[C@H](COP(=O)(O)OP(=O)(O)OP(=O)(O)O)[C@H]2OC3(O[C@H]21)C([N+](=O)[O-])=CC(=[N+]([O-])[O-])C=C3[N+](=O)[O-] (stereo partly specified),.,.,.,2%,-2%,.
CN1C(=O)COc2c(C(=O)N[C@@H]3CN4CCC3CC4)cc(Cl)cc21,.,6%,.,0%,-2%,-12%
SMILES,ELG1 repair inh,DT40 TDP1 CPT,IL-1B inflam inh,RORg inh,VP16 counter,DT40 TDP1 no CPT
Cc1ccccc1-c1ccc2n1Cc1cnnn1-c1ccccc1-2,.,?,-8,.,.,?
O=C(Nc1cc(C(F)(F)F)ccc1O)Nc1cc(C(F)(F)F)ccc1O,.,.,.,-29%,?,.
COc1ccc(C(c2nnnn2Cc2ccccc2)N2CCC3(CC2)C(=O)NCN3c2ccccc2)cc1 (stereo unspecified),.,?,-58*,.,.,?
NCCc1c[nH]c2ccc(OCc3ccccc3)cc12,13%,18%,.,-2%,-10%,-29%
COC(=O)C1=C(c2ccc(OCc3ccccc3)c(F)c2)C[C@@H]2CC[C@H]1N2C,.,?,-25,.,.,23µM*
CC(C(=O)Nc1ccc(Br)cc1C(=O)c1ccccc1)N1CCOCC1 (stereo unspecified),-17%,-13%,-19,-4%,11%,-19%
COC(=O)C1=C(c2ccc(C(C)=O)cc2)C[C@@H]2CC[C@H]1N2C(=O)NCc1ccco1,24%,-3%,11,.,.,15%
O[C@@H](Cc1ccncc1)C(Cl)(Cl)Cl,.,-4%,.,25%,-4%,-24%
N#Cc1cc2c(nc1SCC(=O)Nc1ccc(C(F)(F)F)cc1)C1CCN2CC1,.,13µM*,.,.,.,23µM*
CC[C@@H]([C@H](C)O)n1ncn(-c2ccc(N3CCN(c4ccc(OC[C@@H]5CO[C@@](Cn6cncn6)(c6ccc(F)cc6F)C5)cc4)CC3)cc2)c1=O,.,-7%,.,.,.,?
CN(C)P1(=O)N(C)CCN1C,.,17%,17,.,.,13%
O=C1/C(=C\c2ccccc2)C[C@@]2(O)[C@H]3Cc4ccc(O)c5c4[C@@]2(CCN3CC2CC2)[C@H]1O5,.,2.1µM*,.,.,.,2.1µM*
Cc1ccc2oc(=O)c(-c3nc4ccc(C)cc4[nH]3)cc2c1,.,?,.,.,.,-29%
COc1ccc(C2=NCC(=S)Nc3ccc(Cl)cc32)cc1Cl,?,?,22,2.8µM*,8.9µM*,21µM*
Cc1cc(NC(=O)c2cccn(Cc3cccc([N+](=O)[O-])c3)c2=O)no1,.,-14%,.,.,.,-12%
COC(=O)C1=C(c2cc3ccccc3s2)C[C@@H]2CC[C@H]1N2C(=O)NCCNC(C)=O,.,-7%,17,.,.,-13%
CCn1c(O)c(N=Nc2cccc(S(=O)(=O)N3CCOCC3)c2)c(=O)n(CC)c1=S,18µM*,-10%,?,20%,0%,-14%
CN(C)C1(CNC(=O)Nc2ccc(Cl)c(Cl)c2)CCCCC1,14%,?,-72*,-2%,-19%,?
